From PubChem BioAssay (NCI)
About 83,000 compounds went through this panel and 20% of them were active in at least one assay; those are over-represented in the sample as a whole.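 Single-concentration screen, 48 h exposure, 96-well plates. Endpoint: percent growth. Below 10 = active.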 Unmarked numbers belong to inactive results. Calls of active or inactive are those of the source.

Legend:
Test in all cases: NCI-60 one-dose screen, 48 h (100 = growth as untreated, 0 = no growth, -100 = all killed)
Conditions in all cases: 10 µM unless noted
T-47D breast = tested on: T-47D breast
BT-549 breast = tested on: BT-549 breast
MDA-MB-435 melanoma = tested on: MDA-MB-435 melanoma
SW-620 colon = tested on: SW-620 colon
MCF7 breast = tested on: MCF7 breast
HCT-116 colon = tested on: HCT-116 colon
HCC-2998 colon = tested on: HCC-2998 colon
KM12 colon = tested on: KM12 colon

| Compound | growth (T-47D breast) | growth (BT-549 breast) | growth (MDA-MB-435 melanoma) | growth (SW-620 colon) | growth (MCF7 breast) | growth (HCT-116 colon) | growth (HCC-2998 colon) | growth (KM12 colon) |
| --- | --- | --- | --- | --- | --- | --- | --- | --- |
| CCOC(=O)CCN(c1c(Cl)ssc1=O)C(C)C | 112% | 95.7% | 107% | 99.3% | 89.7% | 93.4% | 115% | 113% |
| COc1ccc2nc(NC(=O)CN3CCn4c(nnc4C(F)(F)F)C3)sc2c1 | 95% | 96% | 90% | 94.5% | 69.6% | 99.4% | 103% | 79.3% |
| C[C@@H]1[C@H]2[C@H](C=C3[C@@H]4CC[C@H]5Cc6nc7c(nc6C[C@]5(C)[C@H]4C[C@@H](O)[C@@]32C)C[C@@H]2CC[C@H]3C4=C[C@@H]5O[C@@]6(CC[C@](C)(CO)O6)[C@@H](C)[C@@]5(O)[C@@]4(C)[C@H](O)C[C@@H]3[C@@]2(C)C7)O[C@]12CCC(C)(C)O2 | 7.03% (active) | 3.41% (active) | 51.8% | 8.02% (active) | 15.5% | 9.68% (active) | 66.5% | 28.7% |
| O=C(O)C1C(c2ccccc2)c2ccccc2C(O)C1CO (centres undefined) | 115% | 103% | 116% | 106% | 97% | 101% | 106% | 117% |
| O=C(/C=C/c1cccc(O)c1)c1cccc(-n2cc(-c3ccccc3)[nH]c2=O)c1 | 21.1% | 7.56% (active) | 33.8% | -32.1% (active) | 6.52% (active) | -67.7% (active) | -44.2% (active) | -73.3% (active) |
| COc1ccc(C(=O)/C=C/c2ccc(C)cc2)cc1OC | 59.3% | 89.8% | 97.1% | 24.7% | 35.5% | 30.1% | 90.1% | 20.1% |
| O=C1OC(Oc2ccccc2)(c2ccccc2)c2ccccc21 (centres undefined) | 100% | 102% | 102% | 106% | 117% | 102% | 104% | 93.3% |
| CCN(CC)CCSc1ncnc2c1cnn2-c1ccc(S(N)(=O)=O)cc1 | 102% | 100% | 76.2% | 73.5% | 83.1% | 70.6% | 97.8% | 106% |
| O=C1Nc2ccc(Cl)cc2[C@@](C#CC2CC2)(C(F)(F)F)O1 | 70.4% | 117% | 88% | 107% | 105% | 82.9% | 108% | 86.1% |
| C(=C1c2ccccc2-c2ccccc21)c1ccncc1 | 72.2% | 38.6% | -21.7% (active) | 17.1% | 18.8% | 16.4% | 66.6% | 18.5% |
| c1ccc2nc(N/N=C3\CCCCC3C3CCCCC3)ccc2c1 (centres undefined) | 40.4% | 61% | 78.8% | 44.2% | 58.1% | 6.79% (active) | 64.2% | 38.4% |
| O=C1C2C(C(=O)N1CC[Se][Se]CCN1C(=O)C3C(C1=O)[C@H]1C=C[C@@H]3C1)[C@H]1C=C[C@@H]2C1 (some centres undefined) | 5.4% (active) | -40.3% (active) | -65.9% (active) | 8.38% (active) | 9.03% (active) | 1.96% (active) | 28.6% | 0.112% (active) |
| O=C1OC2(c3ccccc31)c1ccccc1-c1ccccc12 | 90.1% | 82.7% | -26.9% (active) | 78.4% | 52.4% | 54.4% | 88.4% | 51.6% |
| N#Cc1c(-c2ccccc2)cc(-c2ccccc2)n(CCC(=O)O)c1=O | 44.1% | 27.2% | -9.89% (active) | 37.3% | 35% | 40% | 74.3% | 34.5% |
| COc1ccc2cc(-c3nc4ccccc4[nH]3)c(=O)oc2c1 | 92.9% | 101% | 108% | 95.5% | 89.3% | 93% | 78.3% | 93.8% |
| O=C(NN1C(=O)c2cc(C(=O)O)c(C(=O)O)cc2C1=O)c1ccncc1 | 102% | 103% | 114% | 101% | 98.3% | 106% | 103% | 111% |
| CCOC1Oc2ccccc2C(=O)/C1=N/c1nccs1 (centres undefined) | 66.5% | 77.1% | 104% | 87.1% | 79.1% | 92.9% | 99.7% | 93.5% |
| N#Cc1c(NC(=O)c2ccco2)[n+]([O-])c2ccccc2[n+]1[O-] | 90.8% | 92.9% | 107% | 107% | 71.3% | 93.8% | 98.3% | 109% |
| O=C(COc1ccc(/C=C2\Cc3ccccc3C2=O)cc1)c1ccc(Cl)cc1 | 102% | 113% | 95.4% | 107% | 97.1% | 77.7% | 82.2% | 107% |
| O=C(COc1ccc(/C=C2\Oc3ccc4ccccc4c3C2=O)cc1)c1ccc([N+](=O)[O-])cc1 | 73.1% | 9.91% (active) | 104% | 98.5% | 15.6% | 74.1% | 95.5% | 93.5% |
| C=CCNC(=O)/C(=C/c1cccc([N+](=O)[O-])c1)NC(=O)c1ccccc1 | 98.2% | 88.1% | 101% | 103% | 101% | 98.2% | 78.2% | 109% |
| COc1ccc(/C=C/C(=O)c2cccc(NS(C)(=O)=O)c2)cc1 | 70.6% | 105% | 90% | 50.5% | 50.4% | 21% | 111% | 38.5% |
| COc1ccc(CNC(=O)c2c(C)n([O-])c3cc(F)c(F)cc3[n+]2=O)cc1 | 67.8% | 80.3% | 106% | 71.1% | 55.9% | 97.8% | -73.5% (active) | 96.1% |
| N#Cc1ccccc1C#Cc1ccccc1C#Cc1ccc(OCCCCCCOc2ccc(C#Cc3ccccc3C#Cc3ccccc3C#N)cc2)cc1 | 93.4% | 112% | 107% | 96.6% | 78.6% | 91.8% | 107% | 105% |
| Fc1ccccc1C1c2ccccc2-c2nccn21 (centres undefined) | 91.3% | 106% | 108% | 107% | 101% | 90.1% | 103% | 93.8% |
| COc1ccc(-c2cc(-c3nnc(SCC(=O)Nc4ccc(C(C)=O)cc4)n3-c3ccccc3)c3ccccc3n2)cc1OC | 84% | 86.1% | 105% | 104% | 95.2% | 83.4% | 99.6% | 95.9% |
| COc1cc(/C=C2\CN(C)CC3=C2Nc2nc(SC)[nH]c(=O)c2C3c2cc(OC)c(OC)c(OC)c2)cc(OC)c1OC (centres undefined) | 85.4% | 54.9% | 2.77% (active) | 11.7% | 33.5% | -46.3% (active) | 49.9% | 37.2% |
| O=C(N/N=C/c1cccc(O)c1)c1ccc(C(F)(F)F)nc1Nc1cccc(C(F)(F)F)c1 | 5.41% (active) | 1.67% (active) | 51.2% | 7.06% (active) | 3.77% (active) | -21.4% (active) | 10.2% | 8.65% (active) |
